PubChem BioAssay (NCATS)
Results filed as inconclusive are left out. A call without a number means that no potency is given here. Activity calls are given as the source filed them. Calls come from the whole dose curve; as a rule, active = well fitted curve in the direction sought with a large enough effect; inconclusive = small, poorly fitted or top-dose-only effect, or another doubt; inactive = no such curve, though single readings can be large; an effect the other way counts as inactive or inconclusive.

Tests used:
[1] = Quantitative High-Throughput drug screen in 47 multiple myeloma cell lines against the NCATS MIPE library collection: ARD_JJKsccE7 cell viability assay (AID 1918929)
How it was run: (§1)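 We plated 500 myeloma cells per well, pinned in MIPE 4.0 compounds, and incubated for 48 hours at 37C. ATP was then quantified with CellTiter-Glo, with DMSO and media-only wells defining 100% and 0%.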

[2] = Quantitative High-Throughput drug screen in 47 multiple myeloma cell lines against the NCATS MIPE library collection: Karpas620_DSMZ cell viability assay (AID 1918959); note: nearly all actives have a fitted effect of over 30% in size
How it was run: (§2)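 Myeloma cell lines, 500 cells per well, exposed to MIPE 4.0 library compounds for 48 h at 37C, 5% CO2. Viability from ATP by CellTiter-Glo luminescence; normalised to DMSO (100%) and media-only (0%) wells.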

[3] = Quantitative High-Throughput drug screen in 47 multiple myeloma cell lines against the NCATS MIPE library collection: KMM1_JCRB cell viability assay (AID 1918960); note: nearly all actives have a fitted effect of over 30% in size
How it was run: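 Myeloma cells, 500 per well, were exposed to MIPE 4.0 drugs by pin transfer for 48 h at 37 °C, 5% CO2. Viability was read as ATP luminescence with CellTiter-Glo, normalised to DMSO-only (100%) and medium-only (0%) wells.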

[4] = Quantitative High-Throughput drug screen in 47 multiple myeloma cell lines against the NCATS MIPE library collection: JIM3_ECACC cell viability assay (AID 1918963; note: nearly all actives have a fitted effect of over 35% in size)
How it was run: as §2

[5] = Quantitative High-Throughput drug screen in 47 multiple myeloma cell lines against the NCATS MIPE library collection: JJN3_DSMZ cell viability assay (AID 1918966; note: nearly all actives have a fitted effect of over 50% in size)
How it was run: as §1

[6] = Quantitative High-Throughput drug screen in 47 multiple myeloma cell lines against the NCATS MIPE library collection: H1112_PLB cell viability assay (AID 1918967; note: nearly all actives have a fitted effect of over 30% in size)
How it was run: as §1

[7] = Quantitative High-Throughput drug screen in 47 multiple myeloma cell lines against the NCATS MIPE library collection: Karpas417_ECACC cell viability assay (AID 1918961); settings: Karpas417 myeloma viability, CellTiter-Glo ATP luminescence, 48 h; viability (% of DMSO): at 45.8 µM (top of the series)
How it was run: as §2

[8] = Quantitative High-Throughput drug screen in 47 multiple myeloma cell lines against the NCATS MIPE library collection: INA6_PLB cell viability assay (AID 1918965; note: nearly all actives have a fitted effect of over 55% in size)
How it was run: as §2

[9] = Quantitative High-Throughput drug screen in 47 multiple myeloma cell lines against the NCATS MIPE library collection: KHM11_PLB cell viability assay (AID 1918962); note: nearly all actives have a fitted effect of over 35% in size
How it was run: as §2

[10] = Quantitative High-Throughput drug screen in 47 multiple myeloma cell lines against the NCATS MIPE library collection: JIM1_ECACC cell viability assay (AID 1918964)
How it was run: as §1
Potency is the fitted concentration of half-maximal effect.

SMILES	Potency [1]	Potency [2]	Potency [3]	Potency [4]	Potency [5]	Potency [6]	Potency [7]	Potency [8]	Potency [9]	Potency [10]
CC[C@H](CC[C@@H](C)[C@H]1CC[C@H]2[C@@H]3CC=C4C[C@@H](O)CC[C@]4(C)[C@@H]3CC[C@]12C)C(C)C	inactive	inactive	inactive	inactive	inactive	inactive	–	–	–	–
COC1=C(OC)C(=O)C(CC=C(C)CCC=C(C)CCC=C(C)CCC=C(C)CCC=C(C)CCC=C(C)CCC=C(C)CCC=C(C)CCC=C(C)CCC=C(C)C)=C(C)C1=O	inactive	inactive	–	inactive	–	inactive	inactive	inactive	–	–
O=C1NC(=O)[C@@H](c2cn3c4c(cccc24)CCC3)[C@H]1c1c[nH]c2ccccc12	66.2 nM (active)	74.3 nM (active)	105 nM (active)	–	16600 nM (active)	1660 nM (active)	–	209 nM (active)	–	–
NC(=O)c1ncn([C@@H]2O[C@H](CO)[C@@H](O)[C@@H]2O)c1O	inactive	inactive	inactive	inactive	–	inactive	–	inactive	–	–
CCNC(=O)Nc1ccc(-c2nc3c(c(N4CCOC[C@H]4C)n2)CCN(C2COC2)C3)cc1	1050 nM (active)	16600 nM (active)	–	–	833 nM (active)	590 nM (active)	83.3 nM (active)	2090 nM (active)	469 nM (active)	132 nM (active)
CCCCOc1ccc(C(=O)Nc2ccc(F)cc2F)cc1	inactive	inactive	inactive	inactive	–	inactive	–	–	–	–
Nc1nc(=O)n([C@H]2CSC(CO)O2)cc1F (some centres not stated)	inactive	inactive	inactive	inactive	inactive	–	–	–	–	–
CN1[C@H]2CC(OC(=O)[C@@H](CO)c3ccccc3)C[C@H]1[C@H]1O[C@H]12 (some centres not stated)	inactive	inactive	inactive	inactive	–	inactive	–	–	–	–
C[C@H](O)[C@@H]1C(=O)N2C(C(=O)O)=C(S[C@@H]3CN[C@H](CNS(N)(=O)=O)C3)[C@@H](C)[C@@H]12	inactive	inactive	inactive	inactive	–	inactive	–	–	–	–
c1cc(N[C@@H]2CCNC2)nc(-c2cnc3ccc(-c4cn[nH]c4)cn23)c1	26400 nM (active)	10500 nM (active)	–	–	5900 nM (active)	11800 nM (active)	4690 nM (active)	935 nM (active)	3320 nM (active)	4180 nM (active)
COC(=O)C=CC(=O)OC	1180 nM (active)	inactive	–	–	–	–	4180 nM (active)	18700 nM (active)	18700 nM (active)	–
Oc1cc(-c2nc(-c3ccccc3)[nH]c2-c2ccncc2)ccc1Cl	5900 nM (active)	5900 nM (active)	1870 nM (active)	–	18700 nM (active)	–	–	–	–	–
CCN(CC)CCNC(=O)c1c(C)[nH]c(C=C2C(=O)Nc3ccc(F)cc32)c1C	2150 nM (active)	4810 nM (active)	–	2150 nM (active)	6050 nM (active)	6790 nM (active)	136 nM (active)	1210 nM (active)	1080 nM (active)	481 nM (active)
CN[C@H](CC(C)C)C(=O)N[C@H]1C(=O)N[C@@H](CC(N)=O)C(=O)N[C@@H]2C(=O)N[C@H]3C(=O)N[C@H](C(=O)N[C@H](C(=O)O)c4cc(O)cc(O)c4-c4cc3ccc4O)[C@H](O)c3ccc(c(Cl)c3)Oc3cc2cc(c3O[C@@H]2O[C@H](CO)[C@@H](O)[C@H](O)[C@@H]2O[C@H]2C[C@](C)(N)[C@H](O)[C@H](C)O2)Oc2ccc(cc2Cl)[C@H]1O	2.3 nM (active)	inactive	inactive	–	inactive	inactive	–	–	–	–
C[C@H](NC(=O)[C@@H](O)c1cc(F)cc(F)c1)C(=O)N[C@@H]1C(=O)N(C)c2ccccc2-c2ccccc21	inactive	inactive	inactive	–	inactive	14800 nM (active)	–	inactive	–	–
CC(=O)O[C@H]1C[C@@H]2CC[C@H]3[C@H]4C[C@H]([N+]5(C)CCCCC5)[C@@H](OC(C)=O)[C@@]4(C)CC[C@@H]3[C@@]2(C)C[C@H]1[N+]1(C)CCCCC1	inactive	inactive	inactive	inactive	–	inactive	–	inactive	–	–
NC[C@H]1O[C@H](O[C@H]2[C@@H](O)[C@@H](O[C@H]3O[C@H](CO)[C@@H](O)[C@H](N)[C@@H]3O)[C@H](N)C[C@@H]2N)[C@H](N)C[C@H]1O	inactive	inactive	inactive	–	1870 nM (active)	inactive	–	–	–	–
CC(=O)OC[C@@H]1O[C@@H](n2ccc(=O)[nH]c2=O)[C@H](OC(C)=O)[C@H]1OC(C)=O	inactive	inactive	–	inactive	inactive	inactive	inactive	–	–	inactive
